SENP8 block-1: inhibitors of human SENP8 protease; Q96LD8; recombinant SENP8, Nedd8 substrate fluorescence; inhibition, % at 20 µM; 360,000 compounds, 0.64% hits; in the data active = inhibition mostly above about 40%, no sharp cut-off; inactive = mostly below about 27%
Target sequence (Q96LD8 whole entry, looked up): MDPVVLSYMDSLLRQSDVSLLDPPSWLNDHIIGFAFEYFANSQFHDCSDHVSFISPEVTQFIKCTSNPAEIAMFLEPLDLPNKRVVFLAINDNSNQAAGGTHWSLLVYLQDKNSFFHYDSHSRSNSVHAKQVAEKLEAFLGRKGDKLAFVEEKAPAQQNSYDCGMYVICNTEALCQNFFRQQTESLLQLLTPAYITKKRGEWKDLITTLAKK
SENP7 inh: blocks the human protease SENP7; Q9BQF6; AID 434973; 330,000 compounds, 1.5% hits; recombinant SENP7, Z-RLRGG-aminoluciferin luminescence, 40 min; inhibition, % at 5 µM;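 active = inhibition above about 50% at the single test dose, limit read from the data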;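 note: plate controls were DMSO with enzyme for no effect and no enzyme buffer wells for full effect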
EBI2 block: blocks human EBI2 receptor beta-arrestin signaling; P32249; EBI2 beta-arrestin recruitment, luminescence, 7a,25-OHC stimulated; inhibition, % at 5 µM; 360,000 compounds, 0.81% hits; AID 651636; in the data active = inhibition above about 38%;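 note: enzyme fragment complementation signal reports receptor beta-arrestin coupling in cells; 0% = agonist plus DMSO wells and 100% = wells without agonist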
AHR activator: activators of human aryl hydrocarbon receptor. 320,000 compounds, 2.5% hits. AHR-responsive luciferase reporter cells, luminescence. activation, % at 5 µM; in the data active = activation above about 47%;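 note: 0% = vehicle wells and 100% = reference agonist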
SENP8 block-2: blocks the human protease SENP8; Q96LD8; purified SENP8, Z-RLRGG-aminoluciferin cleavage, luminescence; inhibition, % at 10 µM; 330,000 compounds, 1.2% hits; AID 2540; in the data active = inhibition above about 50%
SENP6 inh: inhibitors of human SENP6 protease; Q9GZR1; Recombinant SENP6 catalytic domain, aminoluciferin luminescence; inhibition, % at 10 µM; 330,000 compounds, 1.8% hits;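 active = inhibition above about 50% at the single tested dose, limit read from the data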;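 note: plate controls were DMSO wells with enzyme for no effect and DMSO wells lacking enzyme for full effect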
Target sequence (Q9GZR1 628-1112 limits assumed): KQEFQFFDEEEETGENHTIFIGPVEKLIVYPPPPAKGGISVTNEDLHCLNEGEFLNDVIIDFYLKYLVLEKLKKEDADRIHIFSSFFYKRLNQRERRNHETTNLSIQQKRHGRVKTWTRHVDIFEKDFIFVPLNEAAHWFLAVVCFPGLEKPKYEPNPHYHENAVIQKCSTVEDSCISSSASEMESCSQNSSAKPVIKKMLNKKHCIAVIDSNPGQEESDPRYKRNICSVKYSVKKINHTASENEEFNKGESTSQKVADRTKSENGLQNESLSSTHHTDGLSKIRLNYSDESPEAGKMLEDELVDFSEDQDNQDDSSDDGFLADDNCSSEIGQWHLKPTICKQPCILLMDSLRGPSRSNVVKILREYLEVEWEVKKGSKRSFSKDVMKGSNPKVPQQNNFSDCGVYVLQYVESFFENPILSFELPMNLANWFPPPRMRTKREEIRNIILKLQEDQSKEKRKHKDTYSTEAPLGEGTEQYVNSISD
An asterisk follows results filed as active; i = inactive; nt = no result shown. A selection: hits, their analogues and other compounds. The true share with any hit is near 5%.

SMILES | SENP8 block-1 | SENP7 inh | EBI2 block | AHR activator | SENP8 block-2 | SENP6 inh
Cc1cccc(OCC(=O)N/N=C\c2cn(C)c3ccccc23)c1 | 9.3 | 8.0 | 2.9 | 72.3* | -1.2 | 11.4
O=C(O)COc1ccc(/C=N/NC(=O)c2cccc3ccccc23)cc1 | -16.4 | -3.9 | -1.6 | 2.8 | -7.1 | -20.7
O=C(Nc1sc2c(c1C(=O)O)CCCC2)c1ccc(Cl)cc1 | -119.7 | 37.4 | -10.0 | 15.3 | 78.0* | 89.1*
CC(=O)Nc1ccc(NC(=O)COc2ccc3c(c2)CCC3)cc1 | 19.6 | -1.3 | -12.1 | -1.1 | -3.8 | -9.0
Cc1nnc2n(c1=O)N=C(c1ccc(Cl)cc1)CS2 | 28.1 | 9.5 | 6.9 | 79.0* | -3.0 | 4.1
Cc1ccc2nc(SCC(=O)c3cc(C)n(C)c3C)[nH]c2c1 | 26.3 | 1.5 | 6.3 | 51.7* | 2.1 | -21.1
O=C1c2ccccc2-c2nccnc21 | 26.9 | 5.7 | 5.0 | 6.7 | 3.9 | -7.0
Cc1cc(C)cc(NC(=O)c2ccc3nc[nH]c3c2)c1 | 10.4 | -0.3 | -14.5 | 45.4 | -7.2 | 3.3
COc1ccc2cc(C(=O)Nc3ccccc3)sc(=O)c2c1OC | -111.3 | 1.6 | 0.9 | 6.2 | -9.7 | -23.9
CSC(=S)N/N=C/c1ccc(N(C)C)cc1 | -356.7 | -3.4 | 4.4 | 51.1* | -0.2 | 3.3
Cc1cc(-c2ccccc2)n2ncc(-c3ccccc3)c2n1 | 21.9 | 23.6 | -2.3 | 57.3* | -6.9 | 29.2
O=C(COC(=O)c1ccc(O)cc1)NCC1CCCO1 (stereo unspecified) | 8.9 | 2.7 | -12.7 | 5.7 | 2.5 | -7.3
CCOC(=O)c1cc(-c2ccccc2)sc1NC(=O)c1ccc(OC)cc1 | nt | 0.7 | nt | -0.6 | -9.5 | -9.7
Cc1ccc(C(=O)Nc2nc(-c3cccnc3)cs2)o1 | -19.8 | 8.3 | -0.4 | 69.9* | -0.8 | 23.7
O=C(CSc1ccc2ccccc2n1)N/N=C/c1ccccc1O | 3.2 | 2.1 | 12.5 | nt | -1.6 | 11.9
Cc1ccc(CN2CCC2(C)C(=O)NC2CCc3ccccc32)cc1 (stereo unspecified) | 24.4 | nt | 10.1 | nt | nt | nt
COc1ccccc1NC(=O)c1cc(-c2ccc(C)o2)nc2ccccc12 | -288.0 | 2.9 | -2.4 | 71.8* | -4.5 | -11.1
Cc1nc(NC(=S)NC(=O)c2cccs2)ccc1Br | 16.1 | -3.4 | -12.0 | 71.5* | -15.8 | -7.6
CCOc1nc(Nc2ccc(OC)cc2)nc(N2CCOCC2)n1 | 11.8 | 1.7 | -3.1 | 23.6 | 6.4 | 7.5
COc1ccccc1NC(=O)c1c(C)oc2c1CCCC2 | 17.0 | 10.3 | 6.8 | 60.3* | -0.6 | -3.7
CCn1c2ccccc2c2cc(NC(=O)CCCN3C(=O)CCC3=O)ccc21 | -70.6 | 0.6 | 2.4 | 67.3* | -3.0 | -8.9
Nc1c(S(=O)(=O)c2cccs2)c2nc3ccccc3nc2n1/N=C/c1cccc(O)c1 | -404.1 | 1.3 | 57.9* | -8.3 | -2.8 | 1.5
O=C1C(NS(=O)(=O)c2cccs2)=C(N2CCN(c3cccc(C(F)(F)F)c3)CC2)C(=O)c2ccccc21 | 55.9* | 24.1 | 4.5 | 7.2 | 5.8 | 6.0
CC(=O)/C(N=Nc1ccc(OC(F)(F)F)cc1)=C(\C)O | 9.3 | 6.0 | 1.0 | 3.0 | -20.4 | -10.0
Cc1ccc(-n2c(C)cc(C(=O)COC(=O)C3=NNC(=O)CC3)c2C)cc1 | 17.6 | 4.0 | -12.1 | -2.6 | -3.1 | -4.0
SMILES | SENP8 block-1 | SENP7 inh | EBI2 block | AHR activator | SENP8 block-2 | SENP6 inh
Cc1cccnc1NC(=O)c1c(O)c2ccccc2n(C)c1=O | -13.2 | 2.1 | -9.6 | 53.5* | -11.1 | -0.6
COc1cc(Cl)c(C)cc1NC(=O)CN1C(=O)C2CC=CCC2C1=O (stereo unspecified) | 22.6 | 8.7 | 3.4 | 5.8 | 0.6 | 2.0
NC(=O)CSc1nc2sc(-c3ccccc3)cc2c(=O)n1N | -164.8 | -9.3 | -20.1 | 6.9 | -11.8 | -37.8
O=C(O)CSc1cc(NS(=O)(=O)c2cccc([N+](=O)[O-])c2)c2ccccc2c1O | 12.3 | nt | 3.0 | nt | nt | nt
COc1ccc(NC(=O)c2c(N)no[n+]2[O-])c(OC)c1 | 22.1 | 4.0 | -6.3 | 60.9* | -0.5 | -6.4
O=C1C2C3c4ccccc4C(c4ccccc43)C2C(=O)N1c1nc(-c2ccccc2)cs1 (stereo unspecified) | 29.0 | 3.7 | 2.8 | 0.1 | 6.5 | -4.6
COc1ccc(/C=N/Nc2nc(-c3cccnc3)nc3ccccc23)cc1OC | -414.5 | -13.2 | -22.2 | 68.4* | -11.5 | 2.0
COc1cc(NS(=O)(=O)c2ccc(C)cc2)c2ncccc2c1 | 13.6 | 6.6 | 75.3* | 8.8 | -5.9 | 13.0
COc1cc(C(=O)OCc2cc(=O)oc3c(C)c(C)ccc23)ccc1OC(F)F | -20.5 | -1.6 | 7.9 | 1.4 | 3.2 | 16.4
CCCCNc1c(-c2cccc(-c3ccc(OC)cc3)c2)nc2ccc(C)cn12 | -499.0 | 1.5 | -95.0 | 21.2 | -1.9 | -12.5
CC(=O)NN1C(=O)/C(=C\c2ccc(Br)o2)SC1=S | 29.4 | 5.4 | -0.9 | 1.1 | 9.3 | -7.3
O=C(NCc1cccc(C(F)(F)F)c1)C1CCN(c2ncccn2)CC1 | -44.4 | 6.4 | -5.3 | -0.3 | 3.4 | -0.2
CC(=O)[C@H]1[C@H](c2cccc(Cl)c2)C(C#N)(C#N)[C@@H]2c3ccccc3C=CN21 | nt | 7.8 | nt | 101.3* | 0.1 | 66.9*
COc1ccc2c(n1)Sc1nc3ccccc3nc1N2 | 10.7 | nt | -10.1 | 64.5* | nt | nt
Cc1c(C(=O)NCc2ccccn2)oc2ccc(S(=O)(=O)N3CCOCC3)cc12 | 7.3 | -11.0 | -0.1 | -2.5 | -9.8 | 7.6
O=C(Nc1ccc2c(c1)OCO2)c1ccc(N2CCCC2)c([N+](=O)[O-])c1 | 26.8 | 9.0 | 11.5 | -8.2 | 2.9 | 2.9
O=C(O)c1ccc(Nc2nc3c(s2)CCCC3)cc1 | -87.6 | 100.0* | -3.5 | -10.9 | 96.2* | 98.9*
Cc1ccc(OCc2ccc(C(=O)N3CCCC3)o2)c([N+](=O)[O-])c1 | 13.3 | -2.2 | -8.8 | 7.6 | 4.0 | 0.8
O=C(Nc1ccc(-c2ccc3nncn3n2)cc1)c1ccc(Br)o1 | -447.7 | 2.2 | 8.2 | -8.2 | 4.5 | -5.2
COc1ccccc1C(=O)NNC(=O)CCCN1C(=O)/C(=C/c2cccs2)SC1=S | 30.3 | 10.0 | 5.2 | 2.2 | 4.6 | -4.9
CCCN(CCC)Cc1c(C(=O)N/N=C/c2c[nH]c3ccccc23)nnn1-c1nonc1N | -67.3 | 4.2 | 7.1 | 5.2 | -1.7 | 4.5
C[C@]12CCC[C@H](O1)c1c(cc3c(c1O)C(=O)c1c(O)cc(O)cc1C3=O)O2 | 57.7* | -6.9 | -5.5 | 20.4 | -9.7 | -10.1
Cc1cc(N/N=C/c2ccccc2Br)nc2ccccc12 | -97.7 | -8.7 | 29.5 | 52.2* | -17.2 | -1.1
N#C/C(=C\c1ccc(-c2cccc([N+](=O)[O-])c2)o1)C(=O)Nc1nc(-c2cccs2)cs1 | 31.1 | -3.2 | 4.1 | 78.5* | 9.1 | -6.8
CCOc1ccc2oc(C(=O)N3CCN(Cc4ccccc4)CC3)c(C)c2c1 | -17.7 | -4.3 | 44.1* | 6.5 | -7.8 | 2.3
Cn1cc(CN2CCCC(C(=O)Nc3ccc(-c4cccc(F)c4)cc3)C2)cn1 (stereo unspecified) | 23.1 | -7.1 | 0.7 | 3.9 | -5.9 | 9.5
COC(=O)c1cn(C(=O)c2ccc3c(c2)OCO3)c2ccccc12 | -1.5 | nt | -4.5 | nt | nt | nt

From PubChem
